Test results published in PubChem BioAssay (NCI).
About 79,000 compounds went through this panel and 15% of them were active in at least one assay; those are over-represented in the sample as a whole. Cut-off read from the data, not from the text of the source: active = growth inhibition above about 70%; inactive = the rest. Where a SMILES comes first, the peptide text is derived from it. Bridges are numbered along the chain shown (N, C = ends).

Tests used:
[1] = NCI Yeast Anticancer Drug Screen. Data for the rad50 strain (AID 155);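 note: 0% = growth of vehicle-only cultures of the same strain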; conditions: S. cerevisiae rad50 strain growth inhibition; at 50.0 µM; stronger effect = higher value
How it was run: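 DNA repair mutant yeast, compound exposure, growth read-out; inhibition is taken relative to vehicle.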

[2] = NCI Yeast Anticancer Drug Screen. Data for the mec2-1 strain (AID 157); conditions: S. cerevisiae mec2-1 strain, at 50.0 µM, stronger effect = higher value
How it was run: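 Yeast mec2-1 mutant treated with compound. Readout: growth inhibition vs vehicle controls.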

[3] = NCI Yeast Anticancer Drug Screen. Data for the sgs1 mgt1 strain (AID 161);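 note: 0% = growth of cultures given vehicle only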; conditions: S. cerevisiae sgs1 mgt1 strain, at 50.0 µM, stronger effect = higher value
How it was run: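 Read-out: growth inhibition vs vehicle controls. Cells: mutant yeast strain deficient in DNA damage repair.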

[4] = NCI Yeast Anticancer Drug Screen. Data for the cln2 rad14 strain (AID 165);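 note: 0% = growth equal to vehicle treated cultures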; conditions: S. cerevisiae cln2 rad14 strain, at 50.0 µM, stronger effect = higher value
How it was run: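 cln2 rad14 yeast strain; compound exposure; growth inhibition read vs vehicle controls.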

[5] = NCI Yeast Anticancer Drug Screen. Data for the bub3 strain (AID 167); conditions: S. cerevisiae bub3 mutant strain, at 50.0 µM, stronger effect = higher value
How it was run: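 In this screen, a yeast mutant lacking normal mitotic checkpoint function is challenged with compound. Relative growth versus vehicle gives the inhibition value.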

[6] = NCI Yeast Anticancer Drug Screen. Data for the mlh1 rad18 strain (AID 175); conditions: S. cerevisiae mlh1 rad18 strain growth inhibition; at 50.0 µM; stronger effect = higher value
How it was run: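 Yeast w/ defined DNA-repair lesions; compound exposure; growth vs vehicle controls → % inhibition.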

Measured: growth inhibition

CC(NCCCNC(C)C(=O)O)C(=O)O (stereo unspecified)
inactive: [1] 21.8% | [2] 1.45% | [3] 26.8% | [4] 32.3% | [5] 11.1% | [6] 13.4%

C[n+]1ccccc1C#N
inactive: [1] -17.2% | [2] -32.1% | [3] 0.55% | [4] 11.9% | [5] -43.4% | [6] -4.2%

O=C(CCCCCCCCC(=O)OCc1ccccc1)OCc1ccccc1
inactive: [1] 19.2% | [2] 2.55% | [3] 3.85% | [4] -24.2% | [5] 11.2% | [6] 41%

CCC(SC)C(=O)c1ccccc1 (stereo unspecified)
inactive: [1] -7.55% | [2] -11.6% | [3] 0.5% | [4] -12.4% | [5] -33.8% | [6] -12.8%

CCCCCCCCCCCCCC(=O)Oc1ccc2ccccc2c1
inactive: [1] -4.05% | [2] 3.5% | [3] -3.85% | [4] 5.7% | [5] -10.1% | [6] 8.7%

CC(=O)OCN(C)N=Nc1ccc(C(C)=O)cc1
inactive: [1] -4.6% | [2] -11.3% | [3] -27.8% | [4] -22.7% | [5] 20.9% | [6] 5.45%

O=C(c1nc2ccc(Cl)cc2[nH]c1=O)C(O)c1ccccc1 (stereo unspecified)
inactive: [1] 47.5% | [2] 6.95% | [3] 39.4% | [4] 42.9% | [5] 28.9% | [6] 41.8%

CC(c1ccccc1)C1OCC(CCCCO)O1 (stereo unspecified)
inactive: [1] -7.9% | [2] -20.2% | [3] -10.7% | [4] 0.55% | [5] -15.1% | [6] -20.1%

CN1C2CCC1C1N=NN(c3cc(C(F)(F)F)cc(C(F)(F)F)c3)C1(N1CCOCC1)C2 (stereo unspecified)
inactive: [1] -20.9% | [2] -9.6% | [3] -27.7% | [4] 0.35% | [5] -11.9% | [6] -21.8%

O=[N+]([O-])c1ccc(N=NC(=S)NNc2ccccc2)cc1
inactive: [1] 38.9% | [2] 0.65% | [3] 39.5% | [4] -3.35% | [5] 20.2% | [6] 23.5%

Cc1cc2nc3c(=O)[nH]c(=O)nc-3n(CCOC(=O)CCC(=O)O)c2cc1C
inactive: [1] -8.35% | [2] 9.45% | [3] 10.5% | [4] 0.2% | [5] 3.1% | [6] 3.95%

CCC(C)C=O (stereo unspecified)
inactive: [1] 3.9% | [2] -6.3% | [3] -9.2% | [4] 2.2% | [5] 10.4% | [6] -8.3%

COC1C=CC2OC(c3ccccc3)OCC2O1 (stereo unspecified)
inactive: [1] -16.2% | [2] 9.1% | [3] -9.6% | [4] -35% | [5] 10% | [6] -1.65%

COc1ccc(C2ON(c3ccccn3)CC=C2C)cc1 (stereo unspecified)
inactive: [1] 12.4% | [2] -9.25% | [3] 12.6% | [4] 12.2% | [5] -2.45% | [6] 6.55%

O=C1C=CC2(C=C1)OCC(=O)O2
inactive: [1] 6.15% | [2] 10.2% | [3] 3.25% | [4] 4.65% | [5] -3.1% | [6] 0.5%

CN(C)c1ccc(/C=N/NC=O)c(Cl)c1
inactive: [1] 0.15% | [2] 8.25% | [3] -0.6% | [4] 11.3% | [5] -0.65% | [6] -15.3%

COc1ccc(NC(=O)CSc2nnc(Cc3ccccc3)o2)cc1
inactive: [1] -49.5% | [2] -37.4% | [3] -43.6% | [4] -21.1% | [5] -54% | [6] -57.6%

C[Si](C)(CCCNCCN)O[Si](C)(C)CCCNCCN
inactive: [1] -7.3% | [2] -24.1% | [3] 5.65% | [4] -2.1% | [5] 9.2% | [6] 9.95%

O=C(O)C1CCC(C(=O)O)CC1.[NH-]C1CCCCC1[NH-].[Pt+2] (stereo unspecified)
inactive: [1] 45.6% | [2] -29.9% | [3] -1.15% | [4] 6.9% | [5] -19.9% | [6] -70.4%

CC[n+]1ccc(C#N)cc1
inactive: [1] 19.9% | [2] -3.25% | [3] 7.85% | [4] 7.9% | [5] 2.6% | [6] 16.9%

O=S(=O)(O)c1cc[n+]([O-])cc1
inactive: [1] 1.6% | [2] 12.7% | [3] -2.8% | [4] 32.5% | [5] 11.8% | [6] -8.65%

OC1CCOc2ccccc21 (stereo unspecified)
inactive: [1] -29.8% | [2] 10.1% | [3] -11.1% | [4] 10.2% | [5] -14.8% | [6] -6.3%

COc1nc2[nH]c(C)cc(=O)c2c2ccccc12
inactive: [1] 16.4% | [2] 14.8% | [3] 1.45% | [4] -26.8% | [5] -7% | [6] 2.8%

Ic1ccc2c[n+]3ccccc3cc2c1
inactive: [1] -11.7% | [2] 25.9% | [3] 8.85% | [4] -29.8% | [5] 1.75% | [6] -3.95%

COCCCNC1=C(C#N)C(=O)NC2(CCCC2)S1
inactive: [1] -35.6% | [2] -35.5% | [3] -18.5% | [4] -2.65% | [5] -30.8% | [6] -17.2%

CS(=O)(=O)OCC1CCCCCCCCCCC12SCCCS2 (stereo unspecified)
inactive: [1] -30.9% | [2] -22.7% | [3] -3.25% | [4] 20.4% | [5] -23.6% | [6] -45.9%

CCC(C(=O)O)C(=O)O.[NH-]CC1CCCC[N-]1.[Pt+2]
inactive: [1] 7.7% | [2] -3.6% | [3] 2.55% | [4] 7.95% | [5] -39.5% | [6] -34.7%

OCc1ccc(F)cc1CO
inactive: [1] -12.4% | [2] -2.35% | [3] -2.85% | [4] -17.1% | [5] -11.2% | [6] 11.9%

CCOC1(C)Oc2cc3c(cc2C(c2cc(OC)c(OC)c(OC)c2)C1C)OCO3 (stereo unspecified)
inactive: [1] 12.4% | [2] 1.55% | [3] -6.75% | [4] -29.4% | [5] 1.4% | [6] 32.5%

CC(=O)OCC(=O)c1cc(C)n(C)c(=O)c1CN1C(=O)c2ccccc2C1=O
inactive: [1] -10.7% | [2] 9.05% | [3] 2.2% | [4] -36.3% | [5] 10.6% | [6] -12.7%

C=CCC1=C(C)C(O)CC1=O (stereo unspecified)
inactive: [1] -21.9% | [2] -13.7% | [3] -0.75% | [4] -15.7% | [5] 0.7% | [6] -41.6%

O=[N+]([O-])C(C=Nc1ccccc1)C=Nc1ccccc1 (stereo unspecified)
inactive: [1] 6.35% | [2] -23% | [3] -2.85% | [4] -2.25% | [5] -13.4% | [6] 0.45%

CCOC(=O)C1CSSCC(N)C(=O)N1 (stereo not drawn) (H-Cys-Cys-OEt; disulfide 1-2; configuration not given here)
inactive: [1] 5.65% | [2] -1.25% | [3] -11.6% | [4] -48.8% | [5] -11.6% | [6] 4.7%

COC(C[P+](Cc1ccccc1)(c1ccccc1)c1ccccc1)OC
inactive: [1] 66.9% | [2] -2.7% | [3] 39% | [4] 2.4% | [5] 4.1% | [6] 4.35%

CCOC(=O)c1c(OC)c(-c2ccccc2)c(=O)n2c3ccccc3n(C)c12
inactive: [1] 18.2% | [2] 9.05% | [3] -0.2% | [4] -4.1% | [5] -1.1% | [6] 9.9%

O=C(O)c1c(Br)c(Br)c(Br)c(Br)c1C1c2ccc(O)cc2Oc2cc(O)ccc21
inactive: [1] 20.4% | [2] 25% | [3] 35% | [4] -7.75% | [5] -2.6% | [6] 26.6%

COc1ccc(C(=O)O)c2c(=O)c3ccccc3[nH]c12
inactive: [1] -28.8% | [2] -3.2% | [3] -8.55% | [4] 17.2% | [5] 3.2% | [6] 26.8%

O=C(CCc1nnc2s/c(=C\c3ccccc3Cl)c(=O)n12)Nc1cc(Cl)ccc1Cl
inactive: [1] 2.9% | [2] -14.7% | [3] -36.8% | [4] -21.8% | [5] -4.8% | [6] -15.1%

CCCCCCCC(=O)Oc1cccc(C)c1
inactive: [1] -0.9% | [2] -3.3% | [3] -8.6% | [4] -10.3% | [5] -7.35% | [6] 2.2%

CC(=O)/C(=C/N1CC(=O)NC1=S)C(=O)Nc1ccccc1
inactive: [1] -21.6% | [2] -23.2% | [3] -31.4% | [4] -0.35% | [5] -32.6% | [6] 2%

NC1=NN(c2ccccc2)C(=O)C1C(=O)C(=O)Nc1ccc(Cl)c(Cl)c1 (stereo unspecified)
inactive: [1] -6.4% | [2] -23.8% | [3] 11.8% | [4] 0.15% | [5] 12.2% | [6] -6.2%
